Results taken from PubChem BioAssay.

How the values were obtained:
[1] = tested on: Botulinum neurotoxin type F light chain protease (Clostridium botulinum); assay: Botulinum neurotoxin type F light chain protease inhibition, multiplex microsphere flow cytometry, validation set (AID 588459); details: multiplex microsphere protease substrate cleavage assay, at 10 µM, active compounds read high
[2] = molecular target: Botulinum neurotoxin type A (Clostridium botulinum) (UniProt P0DPI0); assay: BoNT/A light chain protease inhibitors, biochemical, multiplex microsphere flow cytometry, validation set (AID 588460); details: at 10 µM, active compounds read high
[3] = molecular target: Lethal factor (Bacillus anthracis) (UniProt P15917); assay: Lethal factor protease inhibitors, Bacillus anthracis, multiplex microsphere cleavage assay, validation set (AID 588461); details: flow cytometry, at 10 µM, active compounds read high

Measured: inhibition

COc1ccc(CC(=O)N2CC3(C)CC2CC(C)(C)C3)cc1OC (configuration not stated)
inactive: [1] -2.6% | [2] -1.4% | [3] -0.4%

CCC(=O)c1ccc(OCc2ccc(C(=O)OC)cc2)cc1
inactive: [1] -1.6% | [2] 0.7% | [3] -3.4%

COc1ccc2c(CC(=O)NCC3CCC(C(=O)O)CC3)cc(=O)oc2c1 (configuration not stated)
inactive: [1] 1% | [2] -0.1% | [3] 3.6%

COc1ccc(-c2c(C)c3ccc(OCC(C)=O)cc3oc2=O)cc1
inactive: [1] -3.2% | [2] -0.4% | [3] 1.2%

CC(=O)OCC1OC(n2ccc(=O)[nH]c2=O)C(O)C1O (configuration not stated)
inactive: [1] -0.4% | [2] 0.5% | [3] -5.3%

Cc1c(CCOC(=O)CC23CC4CC(CC(C)(C4)C2)C3)sc[n+]1Cc1ccc([N+](=O)[O-])cc1
inactive: [1] -3.1% | [2] 1.6% | [3] -4.8%

COc1ccc(S(=O)(=O)NC(Cc2cnc[nH]2)C(=O)O)cc1 (configuration not stated)
inactive: [1] 2.4% | [2] -0.6% | [3] -0.5%

CCC(CO)NCCNC(CC)CO (configuration not stated)
inactive: [1] 0.2% | [2] 1.5% | [3] -0.2%

O=C(CCCn1c(=O)oc2ccccc21)N1CCN(c2ccc(F)cc2)CC1
inactive: [1] 1.1% | [2] 0.2% | [3] -4.7%

O=C(NCC1CCCCN1)c1cc(OCC(F)(F)F)ccc1OCC(F)(F)F (configuration not stated)
inactive: [1] -0.8% | [2] -0.3% | [3] -2%

Cc1nc(NC(CC(C)C)C(=O)O)c2nc(C)oc2n1 (configuration not stated)
inactive: [1] 1.1% | [2] 1.1% | [3] -5.4%

COc1ccc(C(=O)Oc2ccc3c(C)cc(=O)oc3c2C(C)=O)cc1
inactive: [1] 0.7% | [2] -0.3% | [3] 3%

COc1cc(C=NCC2OCCc3ccccc32)cc(OC)c1 (configuration not stated)
inactive: [1] 5.8% | [2] 0.3% | [3] 3.3%

O=C(O)c1ccccc1OCCOc1ccccc1
inactive: [1] 3.5% | [2] 2.5% | [3] 7.2%

O=C(c1ccco1)N1CCCN(Cc2nc(-c3ccc4c(c3)OCO4)no2)CC1
inactive: [1] 1% | [2] 0% | [3] 3.6%

CC(=O)C1=C(O)C(=O)N(CC(=O)O)C1c1ccccc1Cl (configuration not stated)
inactive: [1] -1.5% | [2] -0.5% | [3] -3%

COC(=O)c1ccc(NC(=O)C23CCC(C)(C(=O)O2)C3(C)C)cc1 (configuration not stated)
inactive: [1] 0.4% | [2] -1.5% | [3] 2.4%

CC(C)NCC(O)COc1ccc(CCOCC2CC2)cc1 (configuration not stated)
inactive: [1] -0.9% | [2] -3.6% | [3] 1.3%

CCOC(=O)C(=O)N1CCN(c2ccccc2OC)CC1
inactive: [1] 1.5% | [2] -1.1% | [3] -4.9%

COc1ccc(CN(CCN(C)C)c2ccccn2)cc1
inactive: [1] 0.8% | [2] 1.3% | [3] -14.9%

COc1ccc2oc(=O)c(-c3nc(C)cs3)cc2c1
inactive: [1] 2.9% | [2] 1.9% | [3] -0.1%

Cc1cc(C(C)(C)C)cc(C)c1CC1=NCCN1
inactive: [1] 1.3% | [2] 1.2% | [3] 1.8%

OC[C@H]1O[C@@H](n2cnc3c(NC4CCCC4)ncnc32)[C@H](O)[C@@H]1O
inactive: [1] -1.4% | [2] 0.2% | [3] -6.9%

CCN(CC)CCNC(=O)c1cc(S(C)(=O)=O)ccc1OC
inactive: [1] 2.7% | [2] 1.8% | [3] 4.7%

COc1cc(/C=C/C(=O)O)cc(S(=O)(=O)NCCCO)c1OC
inactive: [1] 1.9% | [2] 0.7% | [3] 2.3%

O=C(CCSc1ccccc1)N1CCCC1
inactive: [1] 1.2% | [2] -0.9% | [3] -2.3%

N/C(=N\OC(=O)c1ccc(Br)o1)c1ccccn1
inactive: [1] -0.2% | [2] -0.3% | [3] 0.7%

CCn1c(C)cc2c(c1=O)C(c1ccccc1)C(C(=O)OC)=C(N)O2 (configuration not stated)
inactive: [1] 0.3% | [2] -0.9% | [3] -3.3%

CC[C@H]1CN2CCc3cc(OC)c(OC)cc3[C@@H]2C[C@@H]1C[C@H]1NCCc2cc(OC)c(OC)cc21
inactive: [1] 3.7% | [2] 0.9% | [3] 0.6%

CCNC(=O)c1c(N)sc2c1CCCCC2
inactive: [1] 0.9% | [2] -0.9% | [3] -5.1%

CC(C)(C)NC[C@H](O)COc1nsnc1N1CCOCC1
inactive: [1] 0.1% | [2] 0% | [3] -3.8%

O=C(CCNNC(=O)c1ccncc1)NCc1ccccc1
inactive: [1] 4.1% | [2] 0.9% | [3] 5.5%

CC(C)(Oc1ccc(CCNC(=O)c2ccc(Cl)cc2)cc1)C(=O)O
inactive: [1] -1.2% | [2] 0.1% | [3] 8.7%

O=C(/C=C/c1ccc(F)cc1)N1CC[C@@]2(O)CCCC[C@H]2C1
inactive: [1] -2.9% | [2] -2.2% | [3] 5.2%

CC(C)Oc1ccc(C2CC(=O)N(c3ccc(C(=O)O)cc3)C2=O)cc1 (configuration not stated)
inactive: [1] 2.1% | [2] -0.7% | [3] -6.7%

CC(=O)OC1c2c(ccc3ccc(=O)oc23)OC(C)(C)C1OC(=O)CC(C)C (configuration not stated)
inactive: [1] -0.2% | [2] -1.5% | [3] -3.2%

N/C(=N\OC(=O)CCCOc1ccc(Cl)cc1Cl)c1ccncc1
inactive: [1] 3.7% | [2] 0.1% | [3] 1%

Cc1ncc(CN2CCC(CO)(CCc3ccccc3)CC2)s1
inactive: [1] 1.3% | [2] 0.2% | [3] -3%

O=C(O)c1ccccc1O
inactive: [1] 0.4% | [2] -0.5% | [3] 2.3%

CCSc1nc(O)c(C2OC(=O)c3c2ccc(OC)c3OC)c(=O)n1CC (configuration not stated)
inactive: [1] -0.7% | [2] 0.5% | [3] -2.4%

C=CCNC(=S)N1CCc2c([nH]c3ccccc23)C1C (configuration not stated)
inactive: [1] 1.4% | [2] 0.4% | [3] 0.1%

CC(=O)OCC(=O)[C@@]1(O)CC[C@H]2[C@@H]3CCC4=CC(=O)C=C[C@]4(C)[C@H]3[C@@H](O)C[C@@]21C
inactive: [1] -5.9% | [2] -1.8% | [3] -2.4%

COc1ccc(C2(CCN=Cc3ccc(N(C)C)cc3)CCOC(C)(C)C2)cc1 (configuration not stated)
inactive: [1] 9.1% | [2] 1.6% | [3] -2%

CCOc1ccc(C(=O)N2CCCC2C(=O)O)cc1 (configuration not stated)
inactive: [1] -1.3% | [2] 0.5% | [3] 1.5%

CC1(C)Cc2ccccc2-c2n[nH]c(=S)n21
inactive: [1] -0.3% | [2] 0.5% | [3] 1.7%

CC(=O)CC(c1ccc([N+](=O)[O-])cc1)c1c(O)c2ccccc2oc1=O (configuration not stated)
inactive: [1] 0.7% | [2] 0.2% | [3] -1.2%

Cc1ccc2c(c1)C(O)(C1COC(C)(C)CC1=O)C(=O)N2C (configuration not stated)
inactive: [1] -1.1% | [2] 1.7% | [3] -0.8%

Cc1[nH]c2ccccc2c1C(=O)CN1CCCC1
inactive: [1] 0.8% | [2] 0.2% | [3] -1.1%

CCOC(=O)c1ccccc1NC(=O)c1ccc(F)cc1
inactive: [1] -1.8% | [2] -1% | [3] -0.1%

CC(=O)N1CCN2C(=O)C1CCCC(=O)c1cc(C(C)C)ccc12 (configuration not stated)
inactive: [1] -1.6% | [2] -1.6% | [3] -5.3%

O=C(Nc1ccc(F)c([N+](=O)[O-])c1)c1ccc2c(c1)OCCO2
inactive: [1] -3.7% | [2] -2.7% | [3] -7.5%

COc1ccccc1-c1c(C(F)(F)F)oc2cc(OC(=O)c3ccc([N+](=O)[O-])cc3)ccc2c1=O
inactive: [1] 0.7% | [2] -0.5% | [3] 3.7%

CC(=O)O[C@H]1CSC[C@H]1NC(=O)c1ccccc1
inactive: [1] -2.6% | [2] -1.2% | [3] -4.4%

O=C(COc1ccccc1)N1CCN(c2ccccc2)CC1
inactive: [1] -3.8% | [2] 0% | [3] -0.7%

COc1ccccc1C1C(C#N)=C(N)Oc2c1oc(CO)cc2=O (configuration not stated)
inactive: [1] 1.9% | [2] -1% | [3] -5.1%

COC(=O)c1ccc2c(c1)C(=O)/C(=C/c1ccc(O)cc1)O2
inactive: [1] -0.8% | [2] 0.7% | [3] -8.5%

Cc1ccc(NCCC(=O)c2ccccc2)cc1Cl
inactive: [1] 4.1% | [2] 0.4% | [3] -2.5%

CCc1cc(-c2[nH]ncc2-c2ccc3c(c2)OCO3)c(O)cc1O
inactive: [1] -0.4% | [2] -0.4% | [3] 2.3%

CN1CCN(CC/C=C2/c3ccccc3Sc3ccc(S(=O)(=O)N(C)C)cc32)CC1
inactive: [1] 3.2% | [2] 0.9% | [3] 0%

Cc1ncc([N+](=O)[O-])n1CCO
inactive: [1] 3% | [2] -0.4% | [3] -4.2%

C#C[C@]1(O)CC[C@H]2[C@@H]3CCc4cc(OC)ccc4[C@H]3CC[C@@]21C
inactive: [1] 0.9% | [2] 0.4% | [3] -5.2%

CC(=O)Oc1ccc(C(c2ccc(OC(C)=O)cc2)c2ccccn2)cc1
inactive: [1] 1.2% | [2] -0.3% | [3] -2.2%

COc1cccc(OCc2nnc(-c3cccs3)o2)c1
inactive: [1] 1.2% | [2] -0.7% | [3] 1.3%

CC1(C(=O)O)CCC(C(=O)NC2CCCCCC2)C1(C)C (configuration not stated)
inactive: [1] -6.8% | [2] -1.2% | [3] -7.7%
